The panel holds about 83,000 compounds, 20% with a hit somewhere; the sample as a whole holds those more often.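 How to read the values: 0–100, growth inhibition (40 = 60% inhibited); 0, no net growth; -100 to 0, cell death (-40 = 40% of starting cells died; -100 = all dead).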 Unmarked numbers belong to inactive results. Activity calls are given as the source filed them. The calls were made as follows: active = growth percent below 10; inactive = the rest.
What was measured:
Assay in all cases: NCI-60 one-dose screen, 48 h (100 = growth as untreated, 0 = no growth, -100 = all killed)
NCI-H226 lung = details: 10 µM unless noted
HOP-92 NSCLC = details: 10 µM unless noted
NCI-H522 lung = details: 10 µM unless noted
A549/ATCC NSCLC = details: 10 µM unless noted
SK-MEL-2 melanoma = details: 10 µM unless noted
EKVX NSCLC = details: 10 µM unless noted
TK-10 renal = details: 10 µM unless noted
ACHN renal = details: 10 µM unless noted
SR leukemia = details: 10 µM
OVCAR-4 ovarian = details: 10 µM unless noted
SK-OV-3 ovarian = details: 10 µM unless noted
NCI/ADR-RES ovarian = details: 10 µM unless noted
NCI-H322M lung = details: 10 µM unless noted
HOP-62 NSCLC = details: 10 µM unless noted
COLO 205 colon = details: 10 µM
MALME-3M melanoma = details: 10 µM unless noted
SNB-75 CNS = details: 10 µM unless noted
OVCAR-5 ovarian = details: 10 µM unless noted
IGROV1 ovarian = details: 10 µM

SMILES | growth (NCI-H226 lung) [%] | growth (HOP-92 NSCLC) | growth (NCI-H522 lung) | growth (A549/ATCC NSCLC) | growth (SK-MEL-2 melanoma) | growth (EKVX NSCLC) | growth (TK-10 renal) | growth (ACHN renal) | growth (SR leukemia) | growth (OVCAR-4 ovarian) | growth (SK-OV-3 ovarian) | growth (NCI/ADR-RES ovarian) | growth (NCI-H322M lung) [%] | growth (HOP-62 NSCLC) | growth (COLO 205 colon) | growth (MALME-3M melanoma) | growth (SNB-75 CNS) [%] | growth (OVCAR-5 ovarian) | growth (IGROV1 ovarian)
NCCc1cc(O)c(O)cc1O | 99.1 | 85.4% | -11.5% (active) | 100% | 101% | 102% | 95.3% | 87.4% | 98% | 99.5% | 99% | 101% |  |  |  |  |  |  | 
ClCCN(CCCl)c1nc(Cl)c(C2CC(c3ccc(Cl)cc3)=NN2c2cc(Cl)cc(Cl)c2)s1 (stereo not given) | 99.9 |  | 80% | 97.7% | 96.3% | 102% | 109% | 106% | 93.1% | 99.7% | 87.1% | 114% | 102 | 98.4% | 105% | 107% | 97.7 | 108% | 102%
OC1CCCCC1N1CCC(c2ccccc2)CC1 (stereo not given) | 114 |  |  | 106% |  | 104% | 99% | 109% | 94% | 109% | 104% |  |  |  | 107% | 103% |  |  | 
Cn1cnnc1[S-].[Au+].c1ccc([PH+](c2ccccc2)c2ccccc2)cc1 |  | -58.1% (active) | -75% (active) | 78.8% |  | 60.7% | -44.5% (active) | -42.3% (active) | 4.41% (active) | 38.9% |  | 69.5% | 89 | 25.1% | -10% (active) | -38.1% (active) |  | 91.9% | -1.4% (active)
CCC[CH2][Sn]([CH2]CCC)([CH2]CCC)[O]C(=O)c1ccc(Cl)cc1Cl |  |  | -73.3% (active) | -79.9% (active) | -73.6% (active) | -65% (active) | -90.5% (active) | -100% (active) | 3.12% (active) | -67.7% (active) | -96% (active) | -68.6% (active) |  | -82.2% (active) | -68.8% (active) | -76.8% (active) |  | -95.1% (active) | -68.5% (active)
CC(C)OC(=S)[S-].[Au+].c1ccc([PH+](c2ccccc2)c2ccccc2)cc1 |  | -23% (active) | -63.6% (active) | 84.5% | 33% | 82.9% |  |  |  | 38.9% |  |  | 99.4 | 76% |  | 5.97% (active) | 18.5 | 73.9% | 2.28% (active)
Cc1cc(CCl)c(C)cc1CCl | 83.3 | 79.3% | 55.5% |  | 70.1% | 106% | 37.3% |  | 11.9% |  | 73.9% | 62% | 15 | 15.3% |  | 82.9% | 48.4 | 141% | 26.4%
COc1c(O)c2c3c(c1OC)-c1ccccc1CC3N(C)CC2 (stereo not given) |  | 110% | 88.6% |  |  | 115% | 102% |  | 75.1% |  | 94.2% | 99.7% |  | 104% |  | 105% |  | 109% | 96.8%
CC(C)(C)[Si](C)(C)OC1[C@@H](O[Si](C)(C)C(C)(C)C)[C@@H](CNC(=O)NC(=O)CF)O[C@H]1n1cnc2c(NC(=O)Nc3ccccc3)ncnc21 (stereo not given in full) |  |  |  | 26.2% |  |  |  | 71.8% | -22.6% (active) | 63.8% | 89.3% | 71% | 104 | 87.1% | 84.4% | 101% | 73.8 | 91.5% | 72.9%
S=P(Nc1ccccc1)(Nc1ccccc1)c1ccccc1 | 112 | 84.1% |  | 91.8% | 105% | 90% |  |  |  | 104% | 108% | 88.3% | 107 | 90.7% | 146% | 142% | 96.7 | 99.6% | 101%
CNC(=O)Oc1cc(C(C)C)ccc1Sc1ccc(C(C)C)cc1OC(=O)NC | 83.2 | 89% | 75.7% | 64.2% | 72.4% | 69.1% |  |  | 15.8% | 80.8% | 80.1% | 54.1% |  |  | 112% | 62.7% | 52.1 | 95.7% | 
